The record followed here is PubChem BioAssay (Tox21).

Molecules are shown by their SMILES. Values without a mark were called inactive. Records with an inconclusive call do not appear. Activity calls are given as the source filed them. Unless noted, the call rests on the fitted dose curve.

Test [1] is described as follows: Nuclear factor erythroid 2-related factor 2/antioxidant responsive element (Nrf2/ARE) small molecule agonists: qHTS cell viability counter screen in human keratinocytes (AID 1919968; active means well fitted curve in the direction sought with a large enough effect in the repeat runs; an effect the other way counts as inactive or inconclusive; further: nearly all actives have a fitted effect of over 55% in size). In a few lines: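 After a 5 h attachment period, ARE-reporter keratinocytes were dosed with compounds in DMSO and then cultured 23 h at 37 C. Cell viability came from CellTiter-Fluor signal read after a further 1 h.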
Background: In qHTS, concentration-response curves come from the screen itself.

Test [2] in a line: Nuclear factor erythroid 2-related factor 2/antioxidant responsive element (Nrf2/ARE) small molecule agonists: luciferase reporter gene qHTS assay in human keratinocytes (AID 1919969). Further: nearly all actives have a fitted effect of over 35% in size. Further: potency means the concentration at half of the fitted maximal effect.
In test [3] the target is Gonadotropin-releasing hormone receptor (Homo sapiens) (UniProt P30968). Description: Human gonadotropin-releasing hormone receptor (GnRHR) small molecule agonists, calcium flux assay in GnRHR-HEK293 cells (AID 1920063). Further: nearly all actives have a fitted effect of over 35% in size. The method in brief:
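We seeded human GnRHR-expressing HEK293 cells for 18 hours, loaded them with calcium dye for an hour at 37 C, added test compounds, and recorded fluorescence intensity kinetically for three minutes.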
A general note: Calcium flux is commonly read through the fluorescence of an indicator in the cells.

In test [4] the target is KiSS-1 receptor (Homo sapiens) (UniProt Q969F8). Briefly: Human kisspeptin (KISS1R) small molecule agonists, calcium flux assay in KISS1R-HEK293 cells (AID 1920064; active means well fitted curve in the direction sought with a large enough effect in the repeat runs; an effect the other way counts as inactive or inconclusive). In a few lines:
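Kinetic calcium assay, 1 s sampling over 3 min at Ex/Em 480/540, in HEK293 cells engineered with human KISS1R; compounds delivered in DMSO after 1 h dye loading.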

Test [5] is described as follows: G protein-coupled receptor (GPCR) small molecule agonists, calcium flux assay: HEK293 wild type cell line counter screen (AID 1920065). The method in brief: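 Calcium-sensitive dye, loaded 1 h at 37 C into cells cultured 18 h, reports compound-evoked calcium release as fluorescence (Ex/Em 480/540), measured over 3 min. Agonist mode; 15-point titrations, triplicate.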

The nature of test [6]: p53 small molecule agonists, cell-based qHTS assay with rat liver microsomes (AID 1963578). The method in brief:
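Read-out is beta-lactamase reporter fluorescence (LiveBLAzer, 2 h, room temperature, dark) in p53RE-bla cells treated 16 h at 37 C with compound, rat liver microsomes and NADPH, both 0.5 mg/mL final.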

A short description of test [7]: p53 small molecule agonists, cell-based qHTS assay with human liver microsomes: qHTS cell viability counter screen (AID 1963579). Further: nearly all actives have a fitted effect of over 45% in size. In a few lines: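 Cells carrying the p53 response-element beta-lactamase reporter are treated for 16 h at 37 C with test compounds in the presence of human liver microsomes and NADPH (both 0.5 mg/mL final); ATP-based CellTiter-Glo luminescence then reports viability.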

Test [8] can be described thus: p53 small molecule agonists, cell-based qHTS assay with rat liver microsomes: qHTS cell viability counter screen (AID 1963580). Further: nearly all actives have a fitted effect of over 45% in size. The method in brief:
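In HCT-116 cells carrying a p53 response element-bla reporter, compounds were metabolically activated in situ by rat liver microsomes with NADPH over 16 h. Cell ATP content then served as the cytotoxicity measure.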

The nature of test [9]: p53 small molecule agonists, cell-based qHTS assay: qHTS cell viability counter screen (AID 1963581). Further: nearly all actives have a fitted effect of over 45% in size. In a few lines: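 Following 5 h attachment, HCT-116 p53RE-bla cells took up compound for 16 h at 37 C; the reporter was read with B/G FRET substrate (2 h RT), and viability then via CellTiter-Glo ATP luminescence.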
The nature of test [10]: p53 small molecule agonists, cell-based qHTS assay (AID 1963582; active means well fitted activation curve with a large enough effect in the signal ratio in the repeat runs, not every such curve was filed as active; the % refers to the signal ratio). In a few lines:
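In this cell-based concentration-response screen, a p53 response element drives beta-lactamase; cells received DMSO-borne compounds after 5 h culture and were incubated a further 16 h before FRET substrate development.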

Test [11] deals with 5-hydroxytryptamine receptor 2A (Homo sapiens) (UniProt P28223). Description: 5-hydroxytryptamine receptor 2A (HTR2A) small molecule antagonists, cell-based qHTS assay (AID 1963586). Further: nearly all actives have a fitted effect of over 45% in size. In a few lines: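 Antagonist-mode intracellular calcium assay: DOI (4 nM) added after 5 min compound pre-incubation at room temperature to dye-loaded HTR2A-CHO cells. Fluorescence followed for 3 min, sampled every second.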

In test [12] the target is Muscarinic acetylcholine receptor M1 (Homo sapiens) (UniProt P11229). Description: Cholinergic receptor muscarinic 1 (CHRM1) small molecule antagonists, cell-based qHTS assay (AID 1963588). Further: nearly all actives have a fitted effect of over 40% in size. In a few lines: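 CHRM1-CHO calcium-flux assay, antagonist mode. Cells were seeded 18 h, dye-loaded 1 h at 37 C and given compound for 5 min at RT, then acetylcholine was added at 50nM. FDSS fluorescence was read 3 min; 15 concentrations, three runs.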

The target is the same in test [13]. Description: Cholinergic receptor muscarinic 1 (CHRM1) small molecule agonists, cell-based qHTS assay (AID 1963589). Further: nearly all actives have a fitted effect of over 35% in size. The method in brief:
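Measures agonist-induced intracellular calcium rise. Stable human CHRM1 CHO line, 1 h dye load at 37 C, compounds from DMSO, kinetic fluorescence read.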

Test [14] can be described thus: cAMP Responsive Elements (CRE) small molecule agonists, cell-based qHTS assay (AID 1963590). In a few lines: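 A CRE-responsive beta-lactamase reporter in HEK 293T cells was used. Treatment ran 3 h at 37 C; detection used LiveBLAzer B/G FRET substrate for 2 h at room temperature.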
Test [15] is described as follows: cAMP Responsive Elements (CRE) small molecule antagonists, cell-based qHTS assay (AID 1963591; active means well fitted inhibition curve with a large enough effect in the signal ratio in the repeat runs, not every such curve was filed as active; the % refers to the signal ratio). In a few lines:
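HEK293T cells carrying a CRE-driven beta-lactamase reporter receive compound and NKH477 (0.25 uM final) for 3 h. Fluorescence from LiveBLAzer B/G FRET substrate is read after 2 h at room temperature.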

The target of test [16] is D(2) dopamine receptor (Homo sapiens) (UniProt P14416). Description: Dopamine D2 receptor (DRD2) small molecule agonists, cell-based qHTS assay (AID 1963594). Further: nearly all actives have a fitted effect of over 35% in size. In a few lines: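 HEK293 cells stably expressing DRD2 were cultured 24 h at 37 C, then given Ro20-1724 (0.1 mM final) and compounds for 10 min at room temperature. NKH477 (200nM) was then added for 30 min. cAMP was read by HTRF.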

Test [17] shares this target. Briefly: Dopamine D2 receptor (DRD2) small molecule antagonists, cell-based qHTS assay (AID 1963595; active means well fitted inhibition curve with a large enough effect in the signal ratio in the repeat runs, with a control signal flat; the % refers to the signal ratio). The method in brief: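 DRD2-HEK293; 0.1 mM Ro20-1724; cpd 10 min RT; NKH477 200 nM + quinpirole 12 nM, 30 min RT; HTRF cAMP (cAMP-d2/anti-cAMP cryptate), 665/620 nm ratio after 1 h.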
Test [18] has as its target 5-hydroxytryptamine receptor 2A (Homo sapiens) (UniProt P28223). Description: 5-hydroxytryptamine receptor 2A (HTR2A) small molecule agonists, cell-based qHTS assay (AID 1963587). Further: nearly all actives have a fitted effect of over 30% in size. In a few lines: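 HTR2A-CHO cells, plated 18 h at 37 C/5% CO2, dye-loaded 1 h at 37 C; compounds in DMSO added by pin tool (agonist mode). Intracellular calcium flux read as kinetic fluorescence on FDSS over 2 min at 1 s intervals.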

The target in test [19] is Beta-2 adrenergic receptor (Homo sapiens) (UniProt P07550). Briefly: Adrenergic beta2 receptor (ADRB2) small molecule antagonists, cell-based qHTS assay (AID 1963592). Further: series mostly up to about 92 µM; nearly all actives have a fitted effect of over 50% in size. In a few lines: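 Cells (CHO, stable ADRB2 overexpression) incubated 18-20hr at 37C; compounds added from DMSO; agonist mix (1nM isoproterenol, 100uM IBMX, 25uM Ro-20-1724) added; 0.5hr RT; d2-cAMP and anti-cAMP-cryptate added; 1hr RT; 665/615 nm read.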

Test [20] is described as follows: p53 small molecule agonists, cell-based qHTS assay with human liver microsomes (AID 1963577). Further: potency means the concentration at half of the fitted maximal effect. The method in brief: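 Compounds act here after metabolic activation: human liver microsomes and NADPH, both at 0.5 mg/mL final, were co-added to p53RE-bla cells. Incubation ran 16 h at 37 C, followed by LiveBLAzer detection.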

Chain of Gonadotropin-releasing hormone receptor (Homo sapiens) (P30968 whole entry, looked up): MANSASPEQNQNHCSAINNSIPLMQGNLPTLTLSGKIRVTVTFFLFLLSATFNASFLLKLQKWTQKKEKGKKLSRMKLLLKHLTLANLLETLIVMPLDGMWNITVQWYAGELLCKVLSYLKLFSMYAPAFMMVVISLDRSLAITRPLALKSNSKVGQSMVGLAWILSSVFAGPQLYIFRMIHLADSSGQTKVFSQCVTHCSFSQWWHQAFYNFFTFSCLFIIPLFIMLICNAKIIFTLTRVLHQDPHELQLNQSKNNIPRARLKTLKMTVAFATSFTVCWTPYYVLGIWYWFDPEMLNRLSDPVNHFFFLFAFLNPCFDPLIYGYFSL
Chain of Beta-2 adrenergic receptor (Homo sapiens) (P07550 whole entry, looked up): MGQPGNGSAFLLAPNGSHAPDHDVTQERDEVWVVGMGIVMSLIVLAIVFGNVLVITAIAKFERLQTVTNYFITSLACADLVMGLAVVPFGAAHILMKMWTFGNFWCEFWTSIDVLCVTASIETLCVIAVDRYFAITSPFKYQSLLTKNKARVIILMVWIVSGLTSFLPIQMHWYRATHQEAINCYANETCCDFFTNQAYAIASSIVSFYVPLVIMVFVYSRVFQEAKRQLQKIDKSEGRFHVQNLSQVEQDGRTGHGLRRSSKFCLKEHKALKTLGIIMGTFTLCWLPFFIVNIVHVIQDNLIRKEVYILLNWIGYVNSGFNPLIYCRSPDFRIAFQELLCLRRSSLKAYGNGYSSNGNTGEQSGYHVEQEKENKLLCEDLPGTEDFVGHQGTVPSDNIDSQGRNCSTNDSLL
Chain of Muscarinic acetylcholine receptor M1 (Homo sapiens) (P11229 whole entry, looked up): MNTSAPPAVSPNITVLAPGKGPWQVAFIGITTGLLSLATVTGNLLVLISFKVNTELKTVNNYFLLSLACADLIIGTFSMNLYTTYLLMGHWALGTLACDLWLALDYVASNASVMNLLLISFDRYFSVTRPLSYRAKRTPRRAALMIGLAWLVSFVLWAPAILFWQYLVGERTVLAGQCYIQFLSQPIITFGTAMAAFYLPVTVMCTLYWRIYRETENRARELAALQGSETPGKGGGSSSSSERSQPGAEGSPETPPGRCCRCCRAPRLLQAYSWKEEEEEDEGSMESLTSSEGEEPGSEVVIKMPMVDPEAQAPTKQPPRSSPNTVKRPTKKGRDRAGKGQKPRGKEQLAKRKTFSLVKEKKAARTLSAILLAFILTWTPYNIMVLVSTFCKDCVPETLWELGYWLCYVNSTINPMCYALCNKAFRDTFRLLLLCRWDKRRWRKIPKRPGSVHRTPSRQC
Chain of D(2) dopamine receptor (Homo sapiens) (P14416 whole entry, looked up): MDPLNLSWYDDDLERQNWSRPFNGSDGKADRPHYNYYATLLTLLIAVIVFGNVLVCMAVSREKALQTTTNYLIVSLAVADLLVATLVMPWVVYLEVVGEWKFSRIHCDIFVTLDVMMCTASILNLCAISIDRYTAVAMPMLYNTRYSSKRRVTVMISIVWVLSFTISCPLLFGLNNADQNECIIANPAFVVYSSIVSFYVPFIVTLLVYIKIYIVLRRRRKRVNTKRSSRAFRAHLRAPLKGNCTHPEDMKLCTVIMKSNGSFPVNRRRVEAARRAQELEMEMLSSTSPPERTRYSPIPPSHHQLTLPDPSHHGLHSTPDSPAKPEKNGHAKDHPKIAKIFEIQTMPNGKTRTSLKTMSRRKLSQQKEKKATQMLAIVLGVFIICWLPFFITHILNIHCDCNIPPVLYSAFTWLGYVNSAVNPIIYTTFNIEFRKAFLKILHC
Chain of KiSS-1 receptor (Homo sapiens) (Q969F8 whole entry, looked up): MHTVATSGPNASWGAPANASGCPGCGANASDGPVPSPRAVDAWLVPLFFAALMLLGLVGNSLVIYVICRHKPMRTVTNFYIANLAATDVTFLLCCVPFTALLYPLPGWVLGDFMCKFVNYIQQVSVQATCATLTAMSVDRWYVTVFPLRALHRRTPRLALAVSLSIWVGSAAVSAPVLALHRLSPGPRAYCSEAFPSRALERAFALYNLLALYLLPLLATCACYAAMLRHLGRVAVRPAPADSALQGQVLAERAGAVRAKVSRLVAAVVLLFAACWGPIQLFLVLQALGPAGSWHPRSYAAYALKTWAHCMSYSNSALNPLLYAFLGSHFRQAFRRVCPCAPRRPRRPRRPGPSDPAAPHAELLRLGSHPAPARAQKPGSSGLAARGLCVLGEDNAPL
Chain of 5-hydroxytryptamine receptor 2A (Homo sapiens) (P28223 whole entry, looked up): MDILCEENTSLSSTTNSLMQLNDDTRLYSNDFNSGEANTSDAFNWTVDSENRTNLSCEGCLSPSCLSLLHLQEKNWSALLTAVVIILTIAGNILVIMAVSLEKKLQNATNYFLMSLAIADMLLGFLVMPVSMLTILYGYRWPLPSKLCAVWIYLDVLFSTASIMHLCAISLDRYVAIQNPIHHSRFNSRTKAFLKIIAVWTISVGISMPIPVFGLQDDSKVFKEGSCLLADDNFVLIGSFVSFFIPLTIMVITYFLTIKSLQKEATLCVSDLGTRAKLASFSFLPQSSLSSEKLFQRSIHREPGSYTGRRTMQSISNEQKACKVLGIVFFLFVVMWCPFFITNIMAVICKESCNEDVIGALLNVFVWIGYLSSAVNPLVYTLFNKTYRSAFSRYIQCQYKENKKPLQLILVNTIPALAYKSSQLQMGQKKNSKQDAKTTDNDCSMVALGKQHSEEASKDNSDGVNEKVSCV

With `O=c1[nH]c2ccccc2n1C1CCNCC1`, the Potency entry in test [1], in test [2], in test [3], in test [4], in test [5] and in test [6] was “inactive” in each case. Moreover, the Potency result in [7], in test [8], in test [9], in [10], in test [11] and in test [12] was “inactive” each time. Further, the Potency result in test [13], in [14], in test [15], in test [16] and in test [17] was “inactive” in each case.
For `COc1ccc(-c2ccccc2)cc1NNC(=O)OC(C)C`, the Potency result in [1], in test [2], in test [3], in test [4], in [5] and in [6] was “inactive” throughout. Moreover, the Potency result in test [7], in test [8], in test [9], in test [10], in test [18] and in [12] was “inactive” throughout. Further, the Potency entry in test [13], in [15], in [19] and in test [17] was “inactive” in each case.
For `Cc1ccccc1OP(=O)(Oc1ccccc1C)Oc1ccccc1C`, the Potency entry in test [1], in test [3], in test [4], in test [5], in test [8] and in test [9] was “inactive” in each case. For the same compound, the Potency result in test [11], in test [18], in test [12], in [13], in test [15] and in [19] was “inactive” throughout. The Potency result in [16] is “inactive”. In addition, the Potency in test [2] was 48.8 µM (active); in test [20] it was 1.83 µM (active).
Turning to `CCCCCCCCBr`, the Potency entry in test [1], in [2], in test [3], in test [4], in [5] and in test [6] was “inactive” throughout. For the same compound, the Potency result in [7], in test [8], in test [9], in [10], in test [11] and in test [18] was “inactive” throughout. Also, the Potency entry in [12], in [13], in [14], in [15], in test [19] and in [16] was “inactive” each time. The Potency entry in test [17] is “inactive”.
As for `CC(Cc1ccccc1)N(C)Cc1ccco1` (stereo unspecified), the Potency result in test [1], in test [2], in [3], in test [4], in [5] and in test [20] was “inactive” each time. Further, the Potency result in test [7], in test [8], in [9], in test [12], in test [13] and in test [14] was “inactive” throughout. Further, the Potency entry in test [15], in test [19], in test [16] and in [17] was “inactive” in each case.
On to `COP(=S)(OC)Oc1c(Cl)cc(C)cc1Cl`, for which the Potency result in test [1], in test [2], in test [3], in test [4], in [5] and in test [7] was “inactive” throughout. For the same compound, the Potency result in [8], in test [9], in [10], in test [11], in [18] and in test [12] was “inactive” each time. Moreover, the Potency entry in test [13], in [14], in test [15], in test [19], in test [16] and in test [17] was “inactive” throughout.
`Cc1ccc(C)c2ccccc12`: the Potency result in test [1], in test [2], in test [3], in test [4], in test [5] and in test [7] was “inactive” each time. The Potency result in test [8], in test [9], in test [11], in test [18], in test [12] and in test [13] was “inactive” each time. The Potency result in test [14], in [15] and in test [19] was “inactive” in each case.
